Results: PubChem BioAssay (NCI)
The panel holds about 83,000 compounds, 20% with a hit somewhere; the sample as a whole holds those more often.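 Negative percent growth values reflect cell death: -40 means 40% of the cells present at the start died, and -100 means all died.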 Values without a mark were called inactive. Activity calls are given as the source filed them.

Each compound was assayed on KM12 colon (assay: NCI-60 one-dose screen, 48 h (100 = growth as untreated, 0 = no growth, -100 = all killed)). Settings: 10 µM unless noted.
Method: Growth inhibition of the KM12 human tumor cell line is measured as a screen for anti-cancer activity. Cells are grown in 96 well plates and exposed to the test compound for 48 hours. Compounds are tested at a single concentration, which is 10^-5 M for most compounds. The reported endpoint is percent growth (GI% or GIPRCNT), where numbers from 0 - 100% represent growth inhibition, and numbers from -100% - 0 represent cell death. For example, a value of 40 represents 60% growth inhibition. A value of 0 means no net growth occurred over the course of the experiment. A value of -40 indicates 40% of cells at the beginning of the experiment died by the end of the experiment. A value of -100 means all cells are dead at the end of the experiment.
NCI-60 Human Tumor Cell Lines Screen was performed using the standard one-dose NCI protocol, which is described in more detail at https://dtp.cancer.gov/discovery_development/nci-60/default.htm.
Compounds with GIPRCNT values below 10 were considered active. Activity score was based on GIPRCNT using the following formula: […]
Score is 0 for GIPRCNT values of 100 or above, 50 for GIPRCNT values of 0, and 100 for GIPRCNT values of -100.

| SMILES | growth |
| --- | --- |
| C=CCN(CC#N)CC=C | 108% |
| CCCCCCCCCCCCCC1=NC(C)(C)CN1C(C)C | -75.5% (active) |
| COC(=O)CSc1ccc(Cl)cc1 | 111% |
| CC1(C)OC2OC3C(CN)OC(c4ccccc4)OC3C2O1 (stereo not given) | 104% |
| O=C(NCCN1CCCCC1)n1cc(-c2ccncc2)c(-c2ccc(Cl)c(O)c2)n1 | 102% |
| CC1CCN(CCCCCOc2ccc3oc4ccc(Cl)cc4c(=O)c3c2)CC1 | 62.3% |
| CCN(CC)c1cc(C)c(Cc2c(OC)ccc3ccccc23)cc1C | 98.1% |
| COc1cc(OC)cc(-c2ccc(-c3ccc(C(=N)N)s3)s2)c1 | -73.3% (active) |
| NNc1ccc(S(N)(=O)=O)cc1 | 105% |
| O=C(NO)c1ccc(CNc2cccc3nc(C4CC4)n(-c4ccccc4)c(=O)c23)cc1 | 8.66% (active) |
| COc1ccc(-c2nc3c(c(-c4ccc(Cl)cc4)nn3-c3ccccc3)c(-c3ccc(O)cc3)c2C#N)cc1 | 34.4% |
| COc1ccc2nc(-c3ccc(-c4noc(-c5ccc(Cl)cc5)n4)cc3)[nH]c2c1 | 53.3% |
| COc1cc(-c2nc(-c3ccc(-c4nc5ccc(F)cc5[nH]4)cc3)no2)cc(OC)c1OC | 11.5% |
| O=C(Nc1cccc(-n2ccc3c(NC(=O)c4ccccc4)nccc32)c1)c1ccc(N2CCOCC2)c(C(F)(F)F)c1 | 7.93% (active) |
| Cc1c(C(=O)Nc2ccccc2F)sc2c(=O)[nH]cnc12 | 61.8% |
| CC1OC(n2c3ccccc3c3c4c(c5c6ccccc6[nH]c5c32)C(=O)N(CCN2CCOCC2)C4=O)CC(O)C1O (stereo not given) | 30.7% |
| O=C(c1ccccc1)c1cccc(C(Br)Br)c1 | 75.2% |
| COc1cc(OC)c2sc(-c3ccc(-n4cncc4-c4ccc(OC)c(N)c4)cc3)nc2c1 | 77.7% |
| Cc1ccc(Nc2cccc3ccccc23)cc1 | 59.4% |
| Fc1ccc(-c2cnc3nonc3n2)c(F)c1 | 82.9% |

| SMILES | growth |
| --- | --- |
| Clc1ccc(Cl)c(N=Cc2ccc3c(c2)OCO3)c1 | 106% |
| S=C(Nc1ccc(Cl)cc1)Nc1ccc(Cl)cc1 (tested in a mixture with another compound) | 3.43% (active) |
| FC(F)(F)c1cc(-c2nnc3n2N=C(Cl)CS3)cc(C(F)(F)F)c1 | 109% |
| COc1ccc(-c2cc(-c3cc4ccccc4oc3=O)n(-c3ccccc3)n2)cc1 | 69.3% |
| COc1ccc(Oc2nc(Nc3ccc(N4CCOCC4)cc3)ncc2NC(=O)Nc2cccc(OC)c2)cc1 | 59.2% |
| O=C1OC(/C=C/c2ccccc2)=NC/1=C/c1ccccc1[N+](=O)[O-] | 102% |
| COc1ccc2c(c1)OC1=C(C(=O)OC1)C2c1cc(OC)c2c(c1)OCCO2 (stereo not given) | 2.33% (active) |
| C[C@@H]1CC2C3CCC4=CC(=O)C=C[C@]4(C)[C@@]3(Cl)[C@@H](O)C[C@]2(C)[C@@]1(OC(=O)c1ccco1)C(=O)CCl (stereo not given in full) | 76.9% |
| COc1ccc(-c2cnnn2-c2nonc2-n2cccc2)cc1 | 3.78% (active) |
| CCCCCCCC/C=C\CCCCCCCC(=O)OCCCCCC | 102% |
| CCc1c(C)c2ccc(O)c(-c3cc(-c4ccccc4)c(C#N)c(=O)[nH]3)c2oc1=O | 96.2% |
| C#C[C@]1(O)CC[C@H]2[C@@H]3CC=C4c5sc(-c6cccc(Br)c6)nc5CC[C@]4(C)[C@H]3CC[C@@]21C | 63.8% |
| Cc1ccccc1Nc1n[nH]c(Cc2ccccc2)n1 | 101% |
| CN1CCCN(CCNc2nccc(-c3c(-c4cccc(O)c4)nc4sccn34)n2)S1(=O)=O | 64.8% |
| CCN(CC)CC(=O)Nc1c(C)ccc(N)c1C | 114% |
| O=C(NNC(=O)c1cccc(Cl)c1)c1ccccc1 | 111% |
| CCOC(=O)C1C(=O)C=C(c2ccccc2)CC1c1sc(N(C)Cc2ccccc2)nc1Cl (stereo not given) | 90.9% |
| CC(C)(C)[Si](C)(C)OC1[C@@H](O[Si](C)(C)C(C)(C)C)[C@@H](CNC(=O)NC(=O)NC(=O)CI)O[C@H]1n1cnc2c(NC(=O)Nc3ccccc3)ncnc21 (stereo not given in full) | 32.9% |
| COc1cccc(/C(C)=N/NC(=O)CSc2nc3ccccc3c(=O)n2CCc2ccc(S(N)(=O)=O)cc2)c1 | 14% |
| CCCCCCCC/C=C/CCCCCCCC1=NC(C)(C)CN1c1ccccc1 | 105% |
